Hit rate of the full screen: of about 220,000 compounds, about 2,600 (1.2%) were called active. Many of the other results were omitted from the sample, so actives are more common in it than they were. A number with no mark means an inactive call.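 The calls were made as follows: active = activation above the mean of all tested compounds plus 3 SD, set per screening run (cut at about 8.8% in these data); inactive = the rest.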

Among the data in PubChem BioAssay AID1321 (The Scripps Research Institute Molecular Screening Center, 2008) are reporter increase values, retold here.

The experiment concerns the target Wee1-like protein kinase (Homo sapiens) (UniProt P30291). Nature of the experiment: compounds stabilizing Wee1-luciferase fusion – cell-based, HeLa, Wee1K328M-luciferase, luminescence, primary screen (AID 1321).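 Also: cells exposed to compound for 20 h before luminescence read; 0% = DMSO alone and 100% = MG132 at 30 µM.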 As to conditions: HeLa Luc-Wee1K328M stability, at 5 µM, stronger effect = higher value, 100% = proteasome inhibitor MG132 effect.
For the compound `Cc1cc(C)nc(SCc2cn3c(C)cc(C)nc3n2)n1`, the reporter increase was 1.99%.

For `Cc1ccc(CC2CC(=O)N(c3nc(C)cc(C)n3)C2=O)cc1` (stereo unspecified), the reporter increase is -2.45%.

In the case of `O=C(/C=C/Nc1ccc(S(=O)(=O)Nc2cnc3ccccc3n2)cc1)c1cccnc1`, the reporter increase was -0.5%.

For the compound `Cc1cccc(-[n+]2c(-c3cccc(Br)c3)[nH]c3nc4ccccc4nc32)c1`, the reporter increase is 1.73%.

With `CCN(CC)c1ccc(NC(=O)c2ccc(Cl)nc2)cc1`, the reporter increase was 10.4% (active).

As to `CN(CCN1CCOCC1)Cc1nc(-c2ccc3c(c2)OCO3)no1`, the reporter increase is 1.41%.

Take `Nc1cccc(S(=O)(=O)Nc2ccc(SC(F)F)cc2)c1`: the reporter increase was -0.8%.

As to `COc1ccc(NC(=S)NC2CCS(=O)(=O)C2)cc1` (stereo unspecified), the reporter increase was 4.7%.

In the case of `CN1CCN(c2cc3c(cc2F)c(=O)c(C(=O)O)cn3CCF)CC1`, the reporter increase is -0.92%.

Regarding `COc1ccccc1C(=O)n1nc(-c2ccccc2)nc1N`, the reporter increase was 0.74%.

Take `CC1CC(NC(=O)/C(C#N)=C/c2ccc[nH]2)CC(C)(C)C1` (stereo unspecified): the reporter increase is 1.3%.

Take `CCOC(=O)COc1nc(C)cc(C(F)(F)F)c1C#N`: the reporter increase was 8.86% (active).

As for `COc1cc(/C=N\Nc2nc(-c3cccs3)c(NC(C)=O)s2)ccc1O`, the reporter increase was -1.53%.

Regarding `Cc1nc2cc(NC(=O)NC3CC3)ccc2n1C`, the reporter increase is 12.8% (active).

As for `CN(C)c1ccnc(Nc2ccc(F)cc2)c1C#N`, the reporter increase was 4.88%.

Take `CC1CC(=O)Nc2ccccc2N1S(=O)(=O)c1cccs1` (stereo unspecified): the reporter increase was 4.07%.

Take `Cc1ccc2[nH]c(=O)c(CN3CCCCC3)c(-c3ccccc3)c2c1`: the reporter increase was 11.8% (active).

`CC(C)c1csc(CN2CCC(CO)(Cc3ccccc3)CC2)n1`: the reporter increase is 11.4% (active).

In the case of `Cc1ccc(NC(=O)CSCC(=O)NC2CCCCC2)cc1`, the reporter increase is 0.26%.

In the case of `COC(=O)c1ccc(S(=O)(=O)N(CCO)Cc2ccccc2)n1C`, the reporter increase was 0.33%.

For the compound `O=C(O)Cc1sc(-c2ccc(C(=O)O)cc2)nc1-c1ccccc1`, the reporter increase was 2%.

With `CC(CN1CCOCC1)c1ccccc1` (stereo unspecified), the reporter increase is 11.8% (active).

As to `CCN(CC(=O)Nc1cccc(S(N)(=O)=O)c1)Cc1nc2ccccc2c(=O)[nH]1`, the reporter increase was -3.31%.

As to `O=C(Nc1cc(C(F)(F)F)ccc1Cl)C(=O)N1CCCCC1`, the reporter increase is 0.04%.

Turning to `O=C(O)c1cc(Cl)c(Cl)cc1C(=O)Nc1cccc2ncccc12`, the reporter increase is -2.37%.

`CCCCNC(=S)N/N=C1\CCCCc2ccccc21`: the reporter increase was 9.73% (active).

On to `COc1ccc(C(=O)N/N=C2\CCS(=O)(=O)c3ccc(F)cc32)cc1OC`, for which the reporter increase was 0.62%.

`O=C(CCN1c2ccccc2Sc2ccccc21)Nc1ccccc1`: the reporter increase is 0.76%.

On to `CS(=O)(=O)c1ccc2nnn(OCC(=O)Nc3cccc(C#N)c3)c2c1`, for which the reporter increase is 0.86%.

`Cc1nnc(C)c2c(C)n(N)c(C)c12`: the reporter increase is 3.05%.

Consider `CC(C)n1c(=S)[nH]c2cc(C(F)(F)F)ccc21`, for which the reporter increase is -2.42%.

In the case of `C=CCN(C(=O)Nc1ccc2c(c1)nc(C)n2C)c1ccccc1`, the reporter increase was -1.11%.

With `CC1(C)CC(CNCCC(c2ccc(F)cc2)c2ccco2)CCO1` (stereo unspecified), the reporter increase is -2.08%.

As for `O=C(Nc1nc2ccc(S(=O)(=O)N3CCCC3)cc2s1)C1CCCO1` (stereo unspecified), the reporter increase was -1.26%.

As for `C/C(CC(C)C)=N\Oc1nc(C)cc(C)n1`, the reporter increase was -1.74%.

`O=C(Cn1ncc(N2CCCC2)c(Br)c1=O)c1ccc(Cl)cc1`: the reporter increase was 9.08% (active).

As to `Cc1ccc(NC(=O)OCc2cncs2)cc1`, the reporter increase was 2.2%.

In the case of `CC(=O)c1cccc(CN2CCC(CO)(Cc3ccccc3)CC2)c1`, the reporter increase is -2.2%.

Take `O=C(COc1ccccc1)N1CCN=C1SCc1cccc(F)c1`: the reporter increase is -0.6%.

Turning to `COc1ccc(/C=N/Nc2nc3ccccc3o2)cc1OC`, the reporter increase is 4.92%.

For `c1ccc(CN=C2Nc3ccccc3CS2)nc1`, the reporter increase is 10.7% (active).

In the case of `Cc1ccc(C(=O)NNc2ncnc3ccccc23)cc1`, the reporter increase was -1.2%.

Take `Cc1cccc(N(C)C(=O)c2cc3c(=O)[nH]c4ccc(C)cc4c3s2)c1`: the reporter increase is 0.97%.

For the compound `COc1c(C=O)c(CCN(C)C(=O)c2ccc(F)cc2)cc2c1OCO2`, the reporter increase was 0.06%.

With `N/C(=N\S(=O)(=O)c1cc(C(F)(F)F)cc(C(F)(F)F)c1)c1cccs1`, the reporter increase is -2.49%.

With `Cc1ccc(C(=O)N/N=C\c2cc(Br)c(Br)o2)cn1`, the reporter increase is 1.9%.

On to `CC(C)(C)NC(=O)CN(C(=O)c1csnn1)c1ccccc1-c1ccccc1`, for which the reporter increase is 10.2% (active).

`Cc1ccc(N=C2NC(=O)c3cccc([N+](=O)[O-])c32)cc1`: the reporter increase is 8.82% (active).

As to `Cc1ccc2nc3n(c(=O)c2c1)CCC3`, the reporter increase is 12.8% (active).

Turning to `COc1ccc(CCN2C(=O)N(c3ccc(OC)cc3)C(=O)C2CC(=O)Nc2ccc(OC)cc2)cc1` (stereo unspecified), the reporter increase was -1.78%.

Consider `COCCCNC(=O)C1CCN(c2ccc(N3CCOCC3)nn2)CC1`, for which the reporter increase was -2.62%.

On to `CC(C)N(Cc1nc(-c2ccc3c(c2)OCO3)no1)CC1CCC(=O)N1` (stereo unspecified), for which the reporter increase is 2.1%.

For the compound `NNC(=O)c1ccc(COCC(F)(F)C(F)F)cc1`, the reporter increase is 2.09%.

`O=C(COc1ccccc1Cl)Nc1ccc(C(=O)c2ccc(C(=O)O)cc2)cc1`: the reporter increase is -1.08%.

For `Cc1ccc(S/C(=N\S(=O)(=O)c2ccc(Cl)cc2)c2ccccc2)cc1`, the reporter increase was 0.58%.

In the case of `Nc1nc(NC(=O)/C=C/c2ccc(F)cc2)nn1-c1ccccc1`, the reporter increase is -3.61%.

Regarding `COc1cccc(-c2nnc(SCCOc3ccc4c(C)cc(=O)oc4c3)o2)c1`, the reporter increase was 9.51% (active).

Turning to `CC(C)(C)c1cc(P(=O)(c2ccccc2)c2ccccc2)ccc1O`, the reporter increase was 0.95%.

Regarding `CN(C)S(=O)(=O)c1cccc(NC(=S)N/N=C/C(=O)c2ccccc2)c1`, the reporter increase was -1.91%.

Turning to `Cc1ccc2[nH]c(=O)c(CC=C(Cl)Cl)c(C)c2c1`, the reporter increase was -1.17%.

Consider `CCN(CC)CCNCC(=O)Nc1ccc(Oc2ccccc2)cc1`, for which the reporter increase was 2.79%.

Consider `CC(=O)c1cc(C#N)c(SCC(=O)C(C)(C)C)nc1C`, for which the reporter increase is 0.58%.

Take `COc1ccccc1N(C)S(=O)(=O)c1ccc(C(=O)NC2CCCCCC2)cc1`: the reporter increase was 1.14%.

For `C=CCn1c(=S)sc2c(=O)[nH]c(C)nc21`, the reporter increase was 9.98% (active).

As for `CCOc1ccc(C2NC(=S)NC3=C2CCc2ccccc23)cc1` (stereo unspecified), the reporter increase is 3.12%.

As to `O=C(c1ccco1)N(Cc1nc2ccccc2c(=O)[nH]1)C1CCCC1`, the reporter increase was -0.38%.

As to `CCc1c(C)sc(NC(=O)/C=C/c2ccc3c(c2)OCO3)c1C(=O)OC`, the reporter increase was -2.27%.

On to `CS(=O)(=O)c1sc(C(=O)NC(=S)Nc2ccc(OC(F)(F)F)cc2)c2c1C=CCC2`, for which the reporter increase is 3.21%.

Turning to `O=C(COC(=O)c1ccc(NS(=O)(=O)c2cccs2)cc1O)Nc1ccc(F)cc1`, the reporter increase is -0.64%.

Consider `CCOC(=O)CN(C(=O)COc1nc(C)cc(C)c1C#N)c1ccc(Cl)cc1`, for which the reporter increase is -2.18%.

For `Cc1ccc(NC(=S)N/N=C2/CCCc3c(C)cc(C)cc32)cc1`, the reporter increase is -2.2%.

As for `CCN(CCCNC(=O)CCn1c(=O)[nH]c2ccsc2c1=O)c1ccccc1`, the reporter increase was 4.65%.

With `COc1ccc(/C(C)=N/N2CCOCC2)c(O)c1`, the reporter increase was 3.27%.

Regarding `O=[N+]([O-])/C=C1\CCCCCN1`, the reporter increase is -2.66%.

Take `CC(=O)Nc1ccc(-c2csc(NC(=O)Nc3ccccc3)n2)cc1`: the reporter increase was 16.9% (active).

In the case of `COc1ccc(-c2csc(Nc3ccccn3)n2)cc1`, the reporter increase was 0.98%.

Regarding `CCOc1ncccc1C(=O)OCC(=O)NC1CC1`, the reporter increase is -1.43%.

In the case of `COc1ccccc1Nc1nc(N)nc(CSC(=S)N2CCOCC2)n1`, the reporter increase was -0.95%.

On to `O=C(CSc1ccccc1F)NC1CCS(=O)(=O)C1` (stereo unspecified), for which the reporter increase is 12.3% (active).

`O=C(N/N=C/c1ccc(OCc2ccccc2)cc1)c1ccc(O)cc1`: the reporter increase is -1.31%.

As for `NC(=S)N/N=C/c1ccc([N+](=O)[O-])cc1`, the reporter increase was -3.91%.

As for `CCOC(=O)c1c(NC(=O)c2cccs2)sc(C)c1C`, the reporter increase was -0.63%.

Take `Cc1cccc(/C(N)=N/OC(=O)c2ccccc2Cl)c1`: the reporter increase was 11.3% (active).

As for `Brc1ccc(-c2noc(-c3ccccc3)n2)o1`, the reporter increase is 0.13%.

Consider `COc1ccccc1N1CCN(C(=O)c2cn(-c3ccccc3)nc2-c2cccnc2)CC1`, for which the reporter increase is -0.84%.

Take `COc1ccc(NC(=O)C2CCC(CNc3c(N4CCCCC4)c(=O)c3=O)CC2)c(OC)c1` (stereo unspecified): the reporter increase was 1.06%.

For the compound `Fc1ccc(COc2ccc(-c3nnco3)cc2)cc1`, the reporter increase was 16.2% (active).

Consider `Cc1ccc(N2CCN(S(=O)(=O)N(C)C)CC2)cc1Cl`, for which the reporter increase was 13.4% (active).

`COc1cccc(-n2c(=S)[nH]c3c(oc4ccccc43)c2=O)c1`: the reporter increase is 5.9%.

In the case of `OCC1(Cc2ccccc2)CCN(Cc2cc3ccccc3o2)CC1`, the reporter increase is -0.66%.

With `CCCc1c(C(=O)O)cnn1-c1ccc(Cl)cc1`, the reporter increase is 1.14%.

Regarding `CS/C(=C\C(=O)c1ccco1)Nc1ccccc1Cl`, the reporter increase is 6.17%.

On to `Cc1ccc(/C=N/NC(=S)NC2CCCCC2)o1`, for which the reporter increase was 3.18%.

As to `Cc1nnc(SCC(=O)N2CCc3ccccc3C2)s1`, the reporter increase was -1.25%.

As for `COc1ccc(CCNS(=O)(=O)c2cccc3cccnc23)cc1OC`, the reporter increase is -3.35%.

As to `CCC1CCc2c(sc(NC(C)=O)c2C#N)C1` (stereo unspecified), the reporter increase was 1.63%.

With `CNC(=O)c1csc(Cc2c(Cl)sc3ccc(Cl)cc23)n1`, the reporter increase is 0.14%.

Take `COc1ccccc1P(=O)(c1ccccc1)c1ccccc1NC(C)=O` (stereo unspecified): the reporter increase was 0.01%.

Consider `CC(C)=NN1C(=O)c2ccccc2NC1(C)C`, for which the reporter increase is 2.65%.

Turning to `CCOc1cc2c(Cl)ncnc2c(OCC)c1OCC`, the reporter increase was -3.14%.

In the case of `O=C(CCl)Nc1cccc(CP(=O)(c2ccccc2)c2ccccc2)c1`, the reporter increase was 1.71%.
